Data from PubChem BioAssay (NCATS).
Results filed as inconclusive are left out. Calls of active or inactive are those of the source. The call rests on the fitted dose curve; in most records, active means well fitted curve in the direction sought with a large enough effect; inconclusive means small, poorly fitted or top-dose-only effect, or another doubt; inactive means no such curve, though single readings can be large; an effect the other way counts as inactive or inconclusive.

Experiments:
[1] = Cellular Toxicity (caspase-3) N2a (AID 665); conditions: N2a cells, luminescence, normalized: DMSO 0%, 10 µM staurosporine 100%; at 92.2 µM (top of the series);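 further: compound exposure lasted 16 h at 37 °C before readout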
In short: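 Luminescent Caspase-Glo 3/7 readout in N2a mouse neuroblastoma cells after 16 h compound exposure at 37 °C. Signal scaled to DMSO (basal) and 10 uM staurosporine (100%). Concentration-response fitted with Hill equation for AC50.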

[2] = Cellular Toxicity (caspase-3) NIH 3T3 (AID 666);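 further: 0% = DMSO basal and 100% = 100 µM tamoxifen stimulation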
In short: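 NIH 3T3, 1000 cells/well, 5 hr settle then 16 hr compound at 37°C; Caspase-Glo 3/7, 20 min RT, luminescence. DMSO = basal, 100 uM tamoxifen = 100%. Hill-equation AC50, qHTS.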

[3] = Cellular Toxicity (caspase-3) Renal Proximal Tubule (AID 667); conditions: renal proximal tubule cells; at 91.7 µM (top of the series), primary cells freshly taken from rat, solvent-only wells 0%, staurosporine 100% unless noted;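 further: cells exposed to compound for 16 hours at 37 °C before detection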
In short: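 Caspase-Glo 3/7 read-out, rat primary kidney proximal tubule cells. Compound exposure 16 h, 37 °C; detection after 1 h at RT. Activity scaled to DMSO and 10 uM staurosporine.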

[4] = target: Cytochrome P450 3A4 (Homo sapiens) (UniProt P08684); assay: qHTS Assay for Inhibitors and Substrates of Cytochrome P450 3A4 (AID 884); further: on the % scale 0 is the no-effect control and ±100 the full control effect; nearly all actives have a fitted effect of over 50% in size
In short: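 Luminescent readout of luciferin produced by CYP3A4 (20 nM) dealkylation of Luciferin-PPXE, 25 uM (its KM). NADPH-driven reaction ran 60 min at RT after 10 min compound preincubation; data scaled to 57 uM ketoconazole as 100% inhibition.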

[5] = Confirmation and Secondary Assay for Modulators of Hemoglobin Beta Chain Splicing at IVS2 654 locus (AID 910); further: % of control where 0% means no effect
In short: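 HeLa cells stably carrying EGFP interrupted by mutant beta-globin IVS2-654 intron (CMV-driven) were treated with compound for 2 days at 37C; corrected splicing was scored as total peak GFP intensity per well (488 nm excitation, 500-520 nm emission).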

[6] = Cell Viability - LYMP2-001 (AID 921);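 further: 0% = DMSO only and full inhibition = tetraoctylammonium bromide control wells; nearly all actives have a fitted effect of over 70% in size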
In short: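 A lymphoblastoid cell line of human origin was treated with library compounds across a concentration series for 24 hours, and viable cell number was estimated from ATP-driven luciferase light output. Hill modeling gave AC50.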

[7] = Confirmation and Secondary Assay for Modulators of Hemoglobin Beta Chain Splicing at IVS2 705 locus (AID 930);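 further: HeLa cells stably expressing the EGFP-705 splicing reporter; GFP fluorescence per well restored by corrected splicing of the IVS2-705 intron in EGFP; % of control where 0% means no effect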
In short: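 HeLa cells stably carrying EGFP interrupted by mutant beta-globin intron 2 (IVS2-705) treated 2 days at 37C with compound; 500 nM antisense PNA as control. Correct splicing read as total peak GFP intensity per well by laser-scanning cytometry.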

[8] = MultiTox-Fluor Cytotoxicity Assay - LYMP1-001 - Dead Cells (AID 946);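 further: 0% = DMSO and 100% = tetraoctylammonium bromide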
In short: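 AC50 from Hill fit of concentration-response; data normalized to DMSO (basal) and 15 uM tetraoctylammonium bromide (100%). LYMP1-001 lymphoblastoid cells, 2500/well, 16 hr compound at 37 C; dead-cell protease fluorescence, Ex/Em 485/520.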

[9] = MultiTox-Fluor Cytotoxicity Assay - LYMP1-001 - Live Cells (AID 947);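 further: 0% = DMSO only and full inhibition = tetraoctylammonium bromide control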
[10] = Cell Viability - LYMP1-002 - Assay at 16 hr (AID 948);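 further: 0% = DMSO alone and full effect = 92 µM tetraoctylammonium bromide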
In short: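 In this qHTS, lymphoblastoid LYMP1-002 cells (human) receive compounds for 16 hr at 37 C. Viability is taken from CellTiter-Glo ATP luminescence, and AC50 derives from standard Hill fits.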

[11] = MultiTox-Fluor Cytotoxicity Assay - LYMP1-002 - Dead Cells (AID 960);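 further: 0% = DMSO and 100% = tetraoctylammonium bromide; nearly all actives have a fitted effect of over 60% in size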
In short: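 Readout: fluorescence at 485/520 from cell-impermeant bis-AAF-R110 cleaved by proteases leaking from damaged cells. LYMP1-002 lymphoblastoid line, 16 hr compound treatment at 37 C, concentration-response in qHTS format; Hill-equation AC50 values.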

[12] = MultiTox-Fluor Cytotoxicity Assay - LYMP1-003 - Dead Cells (AID 961);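 further: 0% = DMSO and 100% = tetraoctylammonium bromide; nearly all actives have a fitted effect of over 70% in size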
In short: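 Human lymphoblastoid LYMP1-003 cells (2500/well) were treated with compounds for 16 hr at 37 C in complete medium. Dead-cell protease release was read by bis-AAF-R110 fluorescence (Ex/Em 485/520). AC50 came from Hill fits, normalized to DMSO and 15 uM tetraoctylammonium bromide.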

[13] = MultiTox-Fluor Cytotoxicity Assay - LYMP1-003 - Live Cells (AID 962);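 further: cells exposed to compound for 16 hours at 37 °C; 0% = DMSO only and full loss = 92 µM tetraoctylammonium bromide; cytotoxic hits lower the live-cell protease signal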
In short: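 Readout: live-cell fluorescence (Ex/Em=405/510) from GF-AFC cleavage after 60 min MultiTox-Fluor reagent at room temperature. Lymphoblastoid LYMP1-003 cells, 16 hr compound treatment, 37 C. Concentration-response fitted to standard Hill equation for AC50.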

[14] = Cell Viability - LYMP1-003 - Assay at 24 hr (AID 963);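 further: plate controls were DMSO only for no effect and tetraoctylammonium bromide positive control for full effect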
In short: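 CellTiter-Glo luminescence (intracellular ATP) read after 24 hr, 37 C compound exposure of 2500 LYMP1-003 human lymphoblastoid cells/well in complete medium; qHTS concentration series; AC50 via standard Hill equation.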

[15] = Cell Viability - LYMP1-003 - Assay at 40 hr (AID 964); further: on the % scale 0 is the no-effect control and ±100 the full control effect; nearly all actives have a fitted effect of over 60% in size
In short: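 LYMP1-003 lymphoblastoid cells, 2500/well; 5 hr preincubation, 40 hr compound exposure, 37 C; CellTiter-Glo 30 min RT; luminescence; Hill-fit AC50. Positive control tetraoctylammonium bromide.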

[16] = Cell Viability - LYMP2-003 (AID 965);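 further: cells exposed to compounds for 24 h before reading; 0% = DMSO only and full effect = 92 µM tetraoctylammonium bromide; nearly all actives have a fitted effect of over 50% in size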
In short: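 qHTS, human lymphoblastoid line, 2500 cells/well, complete medium. 24 h drug, 37 C. ATP-based luminescent readout; Hill-fit AC50.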

[17] = Cell Viability - LYMP2-004 (AID 966);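 further: plate controls were DMSO only for no effect and tetraoctylammonium bromide control for full effect; nearly all actives have a fitted effect of over 65% in size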
In short: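 Luminescent ATP read-out (CellTiter-Glo, 30 min RT) after 24 hr compound exposure at 37 C; 2500 lymphoblastoid cells/well, complete medium. Decrease in ATP = cytotoxicity; AC50 from standard Hill model.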

[18] = Cell Viability - LYMP2-009 (AID 968);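 further: 0% = DMSO alone and the full-kill end = tetraoctylammonium bromide at 92 µM; nearly all actives have a fitted effect of over 55% in size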
[19] = Cell Viability - LYMP2-017 (AID 972);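 further: cells exposed to compound for 24 hours at 37 °C; on the % scale 0 is the no-effect control and ±100 the full control effect; nearly all actives have a fitted effect of over 55% in size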
In short: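 Luminescent ATP read-out (CellTiter-Glo, 30 min RT) reports viable cell number. Cells: human lymphoblastoid line, 2500 per well, 5 hr preincubation, 24 hr compound exposure at 37 C. AC50 is derived from qHTS concentration-response data using the standard Hill model.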

[20] = Cell Viability - LYMP2-019 (AID 973);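 further: 0% = DMSO alone and full effect = 92 µM tetraoctylammonium bromide; nearly all actives have a fitted effect of over 55% in size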
In short: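 qHTS, 1536-well; 2500 cells/well; 5 hr pre-incubation, 24 hr compound exposure, 37 C; CellTiter-Glo added, 30 min RT; luminescence read; AC50 via standard Hill equation.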

[21] = Cell Viability - LYMP2-021 (AID 974);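 further: compound exposure lasts 24 hours at 37 °C; on the % scale 0 is the no-effect control and ±100 the full control effect; nearly all actives have a fitted effect of over 55% in size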
In short: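 ATP luminescence (CellTiter-Glo, 30 min RT) after 24 h compound exposure at 37 C; 2500 human lymphoblastoid cells/well, 5 h settle beforehand. Cytotoxicity = concentration-dependent ATP drop, AC50 by Hill fit.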

[22] = Cell Viability - LYMP2-025 (AID 976);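 further: plate controls were DMSO only for no effect and tetraoctylammonium bromide control for full effect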
In short: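 CellTiter-Glo luminescence (cellular ATP) after 24 h compound exposure at 37 C; LYMP2-025 human lymphoblastoid cells, 2500/well, complete medium. Tetraoctylammonium bromide positive control. AC50 by Hill equation fit of qHTS concentration-response.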

[23] = Cell Viability - LYMP2-002 (AID 977);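 further: plate controls were DMSO only for no effect and 92 µM tetraoctylammonium bromide for full effect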
In short: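 In this qHTS viability screen, 2500 human lymphoblastoid cells per well receive compound for 24 hr at 37 C, and luciferase-based ATP luminescence gives the viability signal. Tetraoctylammonium bromide serves as positive control.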

Sequence of Cytochrome P450 3A4 (Homo sapiens) (P08684 whole entry, looked up): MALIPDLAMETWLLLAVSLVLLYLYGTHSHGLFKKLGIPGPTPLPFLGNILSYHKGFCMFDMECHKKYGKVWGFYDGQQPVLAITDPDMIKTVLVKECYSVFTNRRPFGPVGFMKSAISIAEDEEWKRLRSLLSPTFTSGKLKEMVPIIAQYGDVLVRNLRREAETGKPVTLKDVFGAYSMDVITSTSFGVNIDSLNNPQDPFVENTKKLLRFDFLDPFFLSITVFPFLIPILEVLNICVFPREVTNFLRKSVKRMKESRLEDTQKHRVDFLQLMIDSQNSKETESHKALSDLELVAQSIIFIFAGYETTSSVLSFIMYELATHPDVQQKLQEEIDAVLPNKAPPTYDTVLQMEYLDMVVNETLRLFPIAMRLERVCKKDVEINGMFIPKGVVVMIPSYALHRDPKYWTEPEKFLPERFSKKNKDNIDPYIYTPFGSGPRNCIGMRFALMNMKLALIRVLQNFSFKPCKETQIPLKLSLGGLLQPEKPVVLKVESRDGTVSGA

CCCCOC(=O)c1ccccc1C(=O)OCCCC
inactive: caspase-3 activation [1] -1.36% | outcome [2] | caspase-3 activation [3] -0.0975% [at 91.7 µM] | Potency [4] | Potency [5] | Potency [6] | Potency [7] | Potency [8] | Potency [9] | Potency [10] | Potency [11] | Potency [12] | Potency [13] | Potency [14] | Potency [15] | Potency [16] | Potency [17] | Potency [18] | Potency [19] | Potency [20] | Potency [21] | Potency [22] | Potency [23]
